# Measured values as given in PubChem BioAssay (NCATS).
# Records with an inconclusive call do not appear. Where a call stands in place of a potency, no number is given. Active and inactive are the calls of the source. Calls come from the whole dose curve; as a rule, active = well fitted inhibition curve with a large enough effect; inconclusive = small, poorly fitted or top-dose-only effect; inactive = flat fitted curve, though single readings scatter.
# Columns and labels:
# Test in all cases: qHTS profiling for inhibitors of Plasmodium falciparum proliferation (AID 504749); note: nearly all actives have a fitted effect of over 60% in size
# Conditions in all cases: P. falciparum in erythrocytes, SYBR Green DNA, 72 h; series mostly up to 28.7 µM
# CP268 = test system: CP268
# Outline: (§1)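 Infected RBCs, 0.3% parasitemia/2.5% Hct final; cpd 72 h, 37 C, 5% CO2; lysis buffer with saponin/triton/SYBR Green I, o/n RT dark; FI 485/535; norm. to artemisinin (0.29 uM) and DMSO.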
# CP269 = test system: CP269
# Outline: as §1
# CP286 = test system: CP286
# Outline: as §1
# CP291 = test system: CP291
# Outline: as §1
# CP297 = test system: CP297
# Outline: as §1
# CP305 = test system: CP305
# Outline: as §1
# CP315 = test system: CP315
# Outline: as §1
# CP325 = test system: CP325
# Outline: as §1
# CP329 = test system: CP329
# Outline: as §1
# CP335 = test system: CP335
# Outline: as §1
# DFO2036 = test system: DFO2036
# Outline: as §1
# DIV14 = test system: DIV14
# Outline: as §1
# DIV17 = test system: DIV17
# Outline: as §1
# DIV30 = test system: DIV30
# Outline: as §1
# Dd2 = test system: Dd2
# Outline: as §1
# ECU = test system: ECU
# Outline: as §1
# FAB9 = test system: FAB9
# Outline: as §1
# GB4 = test system: GB4
# Outline: as §1
# HB3 = test system: HB3
# Outline: as §1
# ICS = test system: ICS
# Outline: as §1
# Potency is the fitted concentration of half-maximal effect.
Structure (SMILES),Potency (CP268),Potency (CP269),Potency (CP286),Potency (CP291),Potency (CP297),Potency (CP305),Potency (CP315),Potency (CP325),Potency (CP329),Potency (CP335),Potency (DFO2036),Potency (DIV14),Potency (DIV17),Potency (DIV30),Potency (Dd2),Potency (ECU),Potency (FAB9),Potency (GB4),Potency (HB3),Potency (ICS)
CCOC(=O)n1ccn(C)c1=S,inactive,inactive,inactive,inactive,inactive,inactive,inactive,inactive,inactive,inactive,inactive,inactive,inactive,inactive,inactive,inactive,inactive,inactive,inactive,inactive
Cc1ncc(CSSCc2cnc(C)c(O)c2CO)c(CO)c1O,inactive,inactive,inactive,inactive,inactive,inactive,inactive,inactive,inactive,inactive,inactive,inactive,inactive,inactive,inactive,inactive,inactive,inactive,inactive,inactive
CCN(CC)C(=O)N1CCN(C)CC1,inactive,inactive,inactive,inactive,inactive,inactive,inactive,inactive,inactive,inactive,inactive,inactive,inactive,inactive,inactive,inactive,inactive,inactive,inactive,inactive
O=C(OCCOCCO)c1ccccc1Nc1cccc(C(F)(F)F)c1,inactive,inactive,inactive,inactive,inactive,inactive,inactive,inactive,inactive,inactive,inactive,inactive,inactive,inactive,inactive,inactive,inactive,inactive,inactive,inactive
CCOC(=O)COc1ccc2c(C)c(CCN(CC)CC)c(=O)oc2c1Cl,inactive,inactive,inactive,inactive,inactive,inactive,inactive,inactive,inactive,inactive,inactive,inactive,inactive,inactive,inactive,–,inactive,inactive,inactive,inactive
O=C(Nc1ccc(Oc2ccc(Cl)cc2)c(Cl)c1)c1cc(I)cc(I)c1O,inactive,inactive,inactive,inactive,inactive,inactive,inactive,inactive,inactive,inactive,inactive,inactive,inactive,inactive,inactive,–,inactive,inactive,inactive,–
C[N+]1(CCCCC[N+]2(C)CCCC2)CCCC1,inactive,inactive,inactive,inactive,inactive,inactive,inactive,inactive,inactive,inactive,inactive,inactive,inactive,inactive,inactive,inactive,inactive,inactive,inactive,inactive
Cc1c(C)n(Cc2ccccc2)c2ccc(C(=O)OCCN(C)C)cc12,inactive,inactive,inactive,inactive,inactive,inactive,inactive,inactive,inactive,inactive,inactive,inactive,inactive,inactive,inactive,inactive,inactive,–,inactive,–
C[C@H]1[C@H](NC(=O)/C(=N/OC(C)(C)C(=O)O)c2csc(N)n2)C(=O)N1S(=O)(=O)O (stereo in doubt),inactive,inactive,inactive,inactive,inactive,inactive,inactive,inactive,inactive,inactive,inactive,inactive,inactive,inactive,inactive,inactive,inactive,inactive,inactive,inactive
CC(C)COC(=O)OCN1C(=O)CN(CCN2CC(=O)N(COC(=O)OCC(C)C)C(=O)C2)CC1=O,inactive,inactive,inactive,inactive,inactive,inactive,inactive,inactive,inactive,inactive,inactive,inactive,inactive,inactive,inactive,inactive,inactive,inactive,inactive,inactive
CC[N+](CC)(CCNC(=O)C(=O)NCC[N+](CC)(CC)Cc1ccccc1Cl)Cc1ccccc1Cl,7.57 µM (active),4.78 µM (active),0.891 µM (active),6.75 µM (active),2.69 µM (active),3.01 µM (active),3.79 µM (active),3.38 µM (active),2.39 µM (active),2.69 µM (active),1.78 µM (active),4.26 µM (active),4.78 µM (active),6.01 µM (active),2.51 µM (active),–,1.12 µM (active),2.39 µM (active),–,1.58 µM (active)
CC1(C)CCC(NC(=O)[C@@H](N)CCC(=O)O)CC1,inactive,inactive,inactive,inactive,inactive,inactive,inactive,inactive,inactive,inactive,inactive,inactive,inactive,inactive,inactive,inactive,inactive,inactive,inactive,inactive
CCCCOc1ccc(C(=O)CCN2CCCCC2)cc1,inactive,inactive,inactive,inactive,inactive,inactive,inactive,inactive,inactive,inactive,inactive,inactive,inactive,inactive,inactive,inactive,inactive,inactive,inactive,inactive
Cc1cccn2c(=O)c(-c3nnn[nH]3)cnc12,inactive,inactive,inactive,inactive,inactive,inactive,inactive,inactive,inactive,inactive,inactive,inactive,inactive,inactive,inactive,inactive,inactive,inactive,inactive,inactive
CCOc1ccc(NC(=O)CC(C)O)cc1 (stereo unspecified),inactive,inactive,inactive,inactive,inactive,inactive,inactive,inactive,inactive,inactive,inactive,inactive,inactive,inactive,inactive,inactive,inactive,inactive,inactive,inactive
COc1cc(OC)cc(OC)c1,inactive,inactive,inactive,inactive,inactive,inactive,inactive,inactive,inactive,inactive,inactive,inactive,inactive,inactive,inactive,inactive,inactive,inactive,inactive,inactive
CC(C)(CO)[C@@H](O)C(=O)NCCCO,inactive,inactive,inactive,inactive,inactive,inactive,inactive,inactive,inactive,inactive,inactive,inactive,inactive,inactive,inactive,inactive,inactive,inactive,inactive,inactive
CC(=O)Nc1c(I)cc(I)c(C(=O)O)c1I,inactive,inactive,inactive,inactive,inactive,inactive,inactive,inactive,inactive,inactive,inactive,inactive,inactive,inactive,inactive,inactive,inactive,inactive,inactive,inactive
O=C(O)c1cc2cc(Cc3cccnc3)ccc2o1,inactive,inactive,inactive,inactive,inactive,inactive,inactive,inactive,inactive,inactive,inactive,inactive,inactive,inactive,inactive,inactive,inactive,inactive,inactive,inactive
CCOC(=O)OC(C)OC1=C(C(=O)Nc2ccccn2)N(C)S(=O)(=O)c2ccccc21 (stereo unspecified),inactive,inactive,inactive,inactive,inactive,inactive,inactive,inactive,inactive,inactive,inactive,inactive,inactive,inactive,inactive,inactive,inactive,inactive,inactive,inactive
C#C[C@]1(OC(C)=O)CC[C@H]2[C@@H]3CCC4=C[C@@H](OC(C)=O)CC[C@@H]4[C@H]3CC[C@@]21C,inactive,inactive,inactive,inactive,inactive,inactive,inactive,inactive,inactive,inactive,inactive,inactive,inactive,inactive,inactive,inactive,inactive,inactive,inactive,inactive
Cc1c(C(C)C)c(=O)n(-c2ccccc2)n1C,inactive,inactive,inactive,inactive,inactive,inactive,inactive,inactive,inactive,inactive,inactive,inactive,inactive,inactive,inactive,inactive,inactive,inactive,inactive,inactive
Cc1ccnc(NS(=O)(=O)c2ccc(N)cc2)n1,inactive,inactive,inactive,inactive,inactive,inactive,–,inactive,inactive,inactive,inactive,inactive,inactive,inactive,inactive,inactive,inactive,inactive,inactive,inactive
COc1ccc(/C=C/C(=O)c2ccc(OC)cc2OC)cc1,13.5 µM (active),9.53 µM (active),10 µM (active),8.49 µM (active),8.49 µM (active),6.01 µM (active),–,12 µM (active),–,6.75 µM (active),7.94 µM (active),10.7 µM (active),16.9 µM (active),12 µM (active),7.08 µM (active),8.91 µM (active),8.91 µM (active),7.57 µM (active),10 µM (active),12.6 µM (active)
CCCCC1=NC2(CCCC2)C(=O)N1Cc1ccc(-c2ccccc2-c2nn[nH]n2)cc1,inactive,inactive,inactive,inactive,inactive,inactive,inactive,inactive,inactive,inactive,inactive,–,inactive,inactive,inactive,inactive,inactive,–,inactive,–
Nc1cc(Cl)c(NC2=NCCN2)c(Cl)c1,inactive,inactive,inactive,inactive,inactive,inactive,inactive,inactive,inactive,inactive,inactive,–,inactive,inactive,inactive,inactive,inactive,inactive,inactive,inactive
